# High-throughput results: PubChem, several laboratories
# Beta apoptosis: inhibitors of cytokine-induced beta cell apoptosis, primary screen, luminescence; INS-1E cytokine-induced death, ATP luminescence, 48 h; percent of positive-control rescue, neutral wells zero; hit rate 0.8% among 300,000; protection from apoptosis, % (concentration not given with the values);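 active means Every replicate reaches about 75%, or at least half do and their mean reaches it too, limit read from the data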;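 further: 0% = cytokine-treated negative control wells and 100% = positive control rescue; higher means more ATP so stronger rescue from cytokine killing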
# Jurkat NFkB inh: inhibitors of induced NF-kB luciferase reporter, primary screen, TCR NF-kB activation inhibitor project, cell-based, luminescence, uHTS | hit rate 0.53% among 330,000 | Jurkat, PMA/ionomycin-induced NF-kB luciferase reporter | inhibition, % at 4 µM; in the data active means inhibition above about 50%
# Mdm2-MdmX inh: inhibitors of human Mdm2-MdmX association, primary screen, cell-based, luminescence, split luciferase, SaOS-2, uHTS | Protein Mdm4 (Homo sapiens) + E3 ubiquitin-protein ligase Mdm2 (Homo sapiens), … | SaOS-2 split-luciferase Mdm2/MdmX complementation | inhibition, % at 8 µM | hit rate 3% among 330,000;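 active means inhibition of at least 50% at 8 µM in the primary screen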
# Bfl-1 A1 inh: caspase 3/7 activation in MEF A1-2A-BIM cells, primary screen, A1 inhibitor project, cell-based, luminescence, HTS; caspase activation, % (no concentration beside the values); hit rate 0.066% among 330,000; Caspase-Glo 3/7 luminescence, 3 h; percent of clofoctol response, vehicle zero;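 active means over half of replicate activation scores above 10%, or exactly half above 10 with the replicate mean above 10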
# 697 NFkB inh: inhibitors of PMA/ionomycin-induced NF-kB reporter, 697 cells, primary screen, B-cell NF-kB inhibitor project, cell-based, luminescence, uHTS; hit rate 0.33% among 330,000; AID 435022, 2010; 697 B-cell NF-kB luciferase reporter, 16 h; inhibition, % at 4 µM; in the data active means inhibition above about 35%
# NTR1 agonist: agonists of human NTR1, primary screen, imaging, U2OS cells, beta-arrestin-GFP, high content. NTR1-U2OS beta-arrestin-GFP spot imaging, agonist mode. AID 493036, 2011. hit rate 0.17% among 330,000. activation, % at 20 µM. Neurotensin receptor type 1 (Homo sapiens), P30989;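 active means activation at or above 40% of the spot to cytoplasm intensity ratio, with at least 20 cells analyzed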;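 further: 0% = DMSO without peptide and 100% = 100 nM NTR1 peptide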
# Jurkat NFkB conf: PMA/ionomycin-induced NF-kB reporter inhibitors, Jurkat retest, confirmation, T-cell NF-kB inhibitor project, cell-based, luminescence, single concentration | shares compounds with Jurkat NFkB inh | Jurkat NF-kB luciferase, 16 h | inhibition, % at 4 µM | hit rate 27% among 2,700 | AID 435020, 2010;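 active means inhibition reaching about 45% at 4 µM in either replicate, limit read from the data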;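 further: plate controls were PMA/ionomycin stimulated DMSO wells for no effect and unstimulated DMSO wells for full effect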
# Numbers without * were called inactive; ? = inconclusive; nt = no result given. Shown are actives, neighbours in structure and some others; about 3.8% of the full set was active somewhere.
SMILES,Beta apoptosis,Jurkat NFkB inh,Mdm2-MdmX inh,Bfl-1 A1 inh,697 NFkB inh,NTR1 agonist,Jurkat NFkB conf
CN1/C(=C\C(=O)c2cccnc2)C(C)(C)c2ccccc21,-8,-26,24,1,-31,1,nt
C/C(=N\OC(=O)c1ccc(Br)cc1)c1ccccn1,2,-9,-15,0,7,5,nt
COc1cc(OC)cc(C(=O)NCC(=O)N2CC=C(c3ccccc3)CC2)c1,nt,70*,49,nt,-44,-1,14
CN(C(=O)CC1C(=O)NCCN1Cc1cccc(C(F)(F)F)c1)C1CCOCC1 (stereo not given),-6,8,10,0,5,2,nt
COc1ccc(-n2nc(C(=O)NCC(=O)NCc3ccccc3OC)c3ccccc3c2=O)c(OC)c1,1,-7,-36,0,-63,-1,nt
COC(=O)[C@@H](Cc1c[nH]c2ccccc12)NC(=O)c1ccc2c(c1)OCO2,0,-90,21,1,-106,-1,nt
COc1ccc(NC(=O)c2cc3ccccc3o/c2=N\NS(=O)(=O)c2ccc(C)cc2)cc1,6,-81,38,3,-9,7,nt
O=C(Nc1ccccc1Cl)C1CCCN(S(=O)(=O)c2cccc3cccnc23)C1 (stereo not given),-2,4,7,?,12,0,nt
CC(C)(C)OC(=O)NCc1ccc(NC(=O)c2nc[nH]c2C(=O)NCCN(CCNC(=O)c2[nH]cnc2C(=O)Nc2ccc(CNC(=O)OC(C)(C)C)cc2)CCNC(=O)c2[nH]cnc2C(=O)Nc2ccc(CNC(=O)OC(C)(C)C)cc2)cc1,-2,-4,-4,2,-6,-1,nt
COC(=O)/C=C/c1ccccc1S(=O)(=O)N(Cc1ccccc1)Cc1ccco1,1,56*,37,1,-90,-3,7
Cc1nc(NC(=O)C2CC2)sc1C(=O)Nc1ccccc1,3,1,21,1,0,-1,nt
C[C@@H](C(=O)N1CCN(c2ccccc2)CC1)N1C(=O)C2CC=CCC2C1=O (stereo not given in full),-3,11,-14,1,-5,0,nt
CC(C)(CNC(=O)c1ccc(Br)o1)CNC(=O)c1ccc(Br)o1,nt,-12,15,nt,-24,1,nt
CC(CC(=O)Nc1nnc(CC(C)(C)C)s1)c1ccccc1 (stereo not given),1,-3,2,0,-3,1,nt
Clc1ccc(-c2cc(-c3ccccc3)on2)cc1,-1,-173,-183,-4,-210,-2,-92
COc1cc(C(=O)OCCc2cc3ccccc3c(=O)o2)cc(OC)c1OC,9,58*,48,0,-73,3,58*
COc1ccc(S(=O)(=O)N2CCC(C(=O)N[C@@H](C)C(=O)NC3CC3)CC2)cc1,-2,-9,12,2,-4,-1,nt
Cc1ccc(NC(=O)c2noc3c2CCCCC3)cc1,4,-193,-96,-4,-220,2,-79
Cc1ccc2c(c1)[C@H]1[C@H](CO2)[C@H](c2ccccc2)[C@]2(C)C(=O)Nc3ccccc3C(=O)N12,15,9,41,0,-2,2,nt
NNc1nc(-c2ccccc2)nc(-c2ccccc2)c1Br,1,-8,13,1,21,2,nt
O=C(Nc1ccc(N2CCCCC2)cc1)c1ccc(F)cc1,2,-167,-69,-7,-158,2,-83
c1ccc2c(c1)oc1c(Nc3ccc(CN4CCOCC4)cc3)ncnc12,17,-155,-50,-1,-141,16,-117
Cc1cccn2cc(-c3cc4ccccc4oc3=O)nc12,-10,-152,17,0,-205,0,-81
O=C(NC1CCN(S(=O)(=O)c2cccc([N+](=O)[O-])c2)CC1)C1CCCCC1,14,-8,-14,-1,0,-2,nt
Cc1cc2c(cc1C)N(C(=O)CSc1nncn1C)C(C)(C)c1ssc(=S)c1-2,3,30,18,0,-3,1,nt
c1coc(CNc2nc3ccccc3s2)c1,-7,-114,-36,-2,-117,-2,nt
CCCc1nc2oc3ccccc3c(=O)c2c(=O)n1-c1ccc(C)cc1,4,-159,-170,-1,-83,2,-54
COc1ccc(-c2cc3c(=O)n(CC(=O)NCCCc4ccccc4)ncn3n2)cc1,4,-88,-1,nt,-98,1,nt
